# Compound activity deposited in PubChem BioAssay by National Center for Advancing Translational Sciences (NCATS).
# aSyn yeast inh: rescues yeast growth from alpha-synuclein toxicity | 370,000 compounds, 0.14% hits | Potency, µM (top dose mostly 46.1 µM), without a hit: at the top dose growth rescue (activation), hits mostly activators | Yeast expressing alpha-synuclein, growth rescue, BacTiter-Glo, 24 h; note: % of control where 0% means no effect; nearly all actives have a fitted effect of over 65% in size
#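 Screening used galactose-induced yeast with toxic alpha-synuclein levels, exposed to compound for 24 hr at 30 deg C. Cell growth, read with BacTiter-Glo luminescence, gave the measured signal.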
# TSG101-PTAP inh: blocks PTAP/TSG101 interaction to inhibit HIV-1 budding. Q99816. Fluorescence polarization, FITC-PTAP peptide / Tsg101 binding. Potency, µM (doses to about 115 µM), without a hit: at the highest dose activity change, negative = inhibition, usual class: inhibitors. 340,000 tested, under 10 active; active = well fitted inhibition curve with a large enough effect in the main read-out, with a control signal flat, not every such curve was filed as active; inconclusive = small, poorly fitted or top-dose-only effect, or effect the other way, or a change in a side signal; inactive = no such curve, though single readings can be large or run the other way; note: % of control where 0% means no effect
# Target sequence (Q99816 whole entry, looked up): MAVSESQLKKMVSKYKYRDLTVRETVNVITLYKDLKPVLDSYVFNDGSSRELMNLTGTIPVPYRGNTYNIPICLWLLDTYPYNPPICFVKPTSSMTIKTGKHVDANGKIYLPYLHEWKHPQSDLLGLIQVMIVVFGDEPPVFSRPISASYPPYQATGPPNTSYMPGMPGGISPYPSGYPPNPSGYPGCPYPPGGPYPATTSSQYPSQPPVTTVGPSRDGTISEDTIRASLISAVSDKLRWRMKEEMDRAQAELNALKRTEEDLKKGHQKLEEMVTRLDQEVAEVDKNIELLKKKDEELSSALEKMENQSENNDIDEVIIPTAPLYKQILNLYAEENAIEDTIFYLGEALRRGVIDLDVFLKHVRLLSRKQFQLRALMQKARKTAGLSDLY
#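 Steps: Tsg101 binding domain dispensed (10 uM final), compounds pinned in DMSO, FITC-labeled PTAP-motif peptide added (50 nM final); after 20 min binding at room temperature, polarization measured.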
# TDP43 rescue: TDP-43 toxicity inhibition in yeast | 410,000 compounds, 1.8% hits | Potency, µM (highest dose often 46.1 µM), inactives show at the highest dose growth rescue (activation), usual class: activators | TDP-43 expressing yeast growth rescue, BacTiter-Glo, 24 h; note: % of control where 0% means no effect; nearly all actives have a fitted effect of over 50% in size
#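 Readout is BacTiter-Glo luminescence of cell growth, so inhibitors register as activators. TDP-43-expressing yeast at OD600=0.02 in galactose medium, after raffinose pregrowth to mid-log, were incubated with compound for 24 hr at 30 deg C.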
# FUS yeast rescue: suppressors of FUS proteinopathy in yeast | S. cerevisiae FUS-expressing, growth rescue, OD600, 24 h | Potency, µM (top dose mostly 76.6 µM), actives largely listed as activators | 390,000 compounds, 0.24% hits | AID 1347120;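 note: plate controls were DMSO vehicle for no effect and reference control for full effect; nearly all actives have a fitted effect of over 55% in size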
#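 S. cerevisiae expressing FUS from galactose induction served as the toxicity model. Growth after 24hr at 30C, read as absorbance at 600 nm, indicates suppression of toxicity; compounds dosed at several concentrations.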
# Abeta rescue: A-beta toxicity reversal in yeast. yeast expressing A-beta42, growth rescue, OD600, 48 h; response scale: 0% DMSO, 100% iron-clioquinol control. Potency, µM (top dose mostly 46.1 µM), usual class: activators. 410,000 compounds, 0.063% hits. AID 1347071; note: nearly all actives have a fitted effect of over 55% in size
#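 Yeast growth medium received pinned compounds, then yeast cells expressing toxic A-beta were added; plates incubated at 30 C for 48 hr. Growth read as absorbance at 600 nm, normalized to DMSO and equimolar FeCl3 plus clioquinol controls.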
# Active calls of the source: *; i = inactive; ? = inconclusive; / = not tested or not shown. Sampled rows, rich in hits. Any-hit rate of the full collection: about 2.1%. Unless noted, calls come from the whole dose curve; as a rule, active = well fitted curve in the direction sought with a large enough effect; inconclusive = small, poorly fitted or top-dose-only effect, or another doubt; inactive = no such curve, though single readings can be large; an effect the other way counts as inactive or inconclusive. Potency is the fitted concentration of half-maximal effect.
SMILES,aSyn yeast inh,TSG101-PTAP inh,TDP43 rescue,FUS yeast rescue,Abeta rescue
COc1cc(N=Nc2ccc(Br)cc2)cc(C=O)c1O,-38%,/,13µM*,i,i
O=C(COc1ccccc1)OCC(=O)c1ccc(O)cc1O,4%,-4%,25%,i,13µM*
COc1ccccc1NC(=O)c1c(C)cc(C)nc1SCC(=O)Nc1ccc(C)cc1,/,/,18µM*,?,i
N/C(Cc1ccc(Cl)cc1Cl)=N\OC(=O)Cc1ccc(Cl)cc1,-61%,0%,1.3µM*,i,i
CO/N=C/c1ccc(Sc2ccccc2N)c([N+](=O)[O-])c1,7%,-3%,20µM*,i,?
O=C(NCc1ccccc1Cl)c1nnc(Cc2cccc(F)c2)o1,/,/,27%,i,i
O=C(Nc1ccccn1)c1ccc(COc2ccccc2Cl)o1,-9%,-7%,22µM*,i,i
Cc1ccc(NC(=O)C(Cc2ccccc2)NS(=O)(=O)c2ccc3c(c2)c(=O)n(C)c(=O)n3C)cc1 (configuration not stated),/,/,-16%,i,i
O=C(Cc1ccc(F)cc1)NCCc1csc(-c2cccc(F)c2)n1,/,/,11µM*,i,i
Fc1ccc(-c2csc(Nc3ccccn3)n2)cc1,-18%,-4%,11µM*,i,i
CC(=O)N1CCc2cc(Br)cc(S(=O)(=O)N3CCC(C(=O)Nc4ccc(C(C)C)cc4)CC3)c21,/,/,23%,i,i
CCCCN1CCN(C2=NC(=O)N(c3ccc(Br)cc3)C(=O)C2)CC1,/,/,/,i,/
Cc1ccccc1NC(=O)c1nc(S(C)(=O)=O)ncc1Cl,18%,-1%,10µM*,i,i
Cc1ccc(S(=O)(=O)Nc2ccc3nc(C)sc3c2)cc1,1%,0%,29%,i,i
COc1cc2c(cc1OC)C(COc1ccc(F)cc1)N(C(=O)c1cccc(F)c1)CC2 (configuration not stated),9%,/,35µM*,i,i
Cc1nc2sc(C(N)=O)c(N)c2c(-c2ccc(Br)cc2)c1C(=O)Nc1ccc(Cl)cc1,/,/,22µM*,?,i
NC(=O)[C@H]1CC2(CC(c3cccc(NC(=O)[C@H]4CCC(=O)N4)c3)=NO2)CN1C(=O)CC(c1ccccc1)c1ccccc1 (some centres not stated),-5%,-3%,2%,?,i
N#Cc1ccc(C(=O)Nc2nc(SCc3ccc(Cl)cc3)n[nH]2)cc1,0%,3%,0%,i,i
CCC1CCc2c(sc(NC(=O)C3c4ccccc4Oc4ccccc43)c2C(=O)OC)C1 (configuration not stated),/,/,26%,i,i
COc1ccc(S(=O)(=O)Nc2noc3ccccc23)cc1OC,-5%,2%,?,i,i
O=C(CSc1nccn(-c2ccc(F)c(F)c2)c1=O)NC1CCCC1,-11%,-2%,25%,i,i
O=C(COc1ccc2ccccc2c1Br)N1CCCC1,5%,-3%,11µM*,i,i
Cc1cccc(-c2nc(CCNC(=O)Cc3ccc(F)cc3)cs2)c1,/,/,28%,i,i
COc1ccc2ncc(S(=O)(=O)c3ccccc3)c(N3CCC4(CC3)OCCO4)c2c1,7%,-2%,18µM*,i,i
O=C(c1cccc(Cl)c1)N1c2nc(-c3ccco3)nn2C2(CCCCC2)[C@@H]2CCCC[C@@H]21,/,/,8%,i,i
SMILES,aSyn yeast inh,TSG101-PTAP inh,TDP43 rescue,FUS yeast rescue,Abeta rescue
O=C1CCCN1CCCNS(=O)(=O)c1ccccc1,?,1%,1.1µM*,i,i
COc1ccccc1NC(=O)c1ccc([N+](=O)[O-])o1,-71%,0%,?,i,i
Cc1ccc(C(=O)NCc2ccc(F)cc2)cc1NC(=O)c1nsc2ccccc12,/,/,18%,i,i
CCCc1cc(=O)n2[nH]c(NC(=O)c3ccccc3Cl)nc2n1,/,/,5%,i,i
Cc1ccc(C)c(C(O)c2ncc(-c3ccc(Cl)cc3)[nH]2)c1 (configuration not stated),?,/,14%,i,i
O=S(=O)(NCC(c1cccs1)S(=O)(=O)c1ccccc1)c1ccccc1 (configuration not stated),/,/,2.8µM*,i,i
CCOC(=O)c1sc(Nc2nc3c(OC)cccc3s2)cc1C,0%,-1%,22µM*,?,i
Cc1ccccc1NC1=C(Cl)C(=O)OC1OC(=O)c1ccco1 (configuration not stated),3%,-5%,-10%,i,i
Nc1ncnc2nc(-c3ccc(N4CCOCC4)nc3)cc(-c3cccc(Br)c3)c12,21µM*,/,/,/,/
Cc1cccc(-c2nnc(SCc3ccccc3)o2)c1,0%,1%,11µM*,i,i
Cc1cc(C)c2oc(-c3cccc(NC(=O)c4ccc(-c5cccc([N+](=O)[O-])c5)o4)c3)nc2c1,-10%,/,21%,i,i
CCOC(=O)c1c(NC(C)=O)sc2c(O)cccc12,/,1%,2%,i,i
CSc1nccc(-c2c(-c3ccc(Cl)cc3)noc2C)n1,-14%,2%,18µM*,i,i
CCCCN1CCc2c([nH]c3ccccc23)C1=O,8%,-5%,22%,i,i
COc1cccc(SCC2(O)CCN(C(=O)c3ccc(Cl)cc3)CC2)c1,0%,-5%,22µM*,i,?
O=C1C=C(c2ccc(Oc3ccccc3)cc2)C[C@@H](c2ccc3c(c2)OCO3)C1,-1%,-2%,14%,i,i
CC(C)Cn1cnc2c(SCc3ccccc3F)nc(N)nc21,9%,-2%,?,/,i
Ic1ccc(/C=C2\C=Cc3ccccc32)cc1,-6%,/,/,/,/
Cc1nc(-c2ccc(C)c(N3CCN(C(=O)Nc4cccc(Cl)c4C)CC3)c2)no1,?,/,13%,i,i
C=C1C=C(C)n2ncc(C(=O)Nc3ccc(C)cn3)c2N1,-9%,/,/,/,/
COc1ccc(CNS(=O)(=O)CC2NCc3cc(OC)ccc32)cc1 (configuration not stated),/,/,/,i,/
N#Cc1c(-c2ccncc2)cc(-c2ccc(F)cc2)nc1N,1%,-2%,6%,i,5.6µM*
CN(C)S(=O)(=O)Oc1cccc(C(=O)Nc2ccc(Cl)cc2)c1,-19%,1%,22µM*,i,i
COC(=O)[C@]12C[C@H](CC(=O)NCc3cccc4ccccc34)C(=O)N(Cc3ccc4c(c3)OCO4)C1=C[C@H](C(C)C)O[C@@H]2C1CC1,/,/,/,13µM*,/
CCOC(=O)C1=CCC(c2ccccc2C(F)(F)F)N(S(=O)(=O)c2ccc(C)cc2)C1 (configuration not stated),-8%,/,-11%,i,i
CC(=O)c1cnc2cc(-c3ccc(Cl)cc3)nn2c1C,2%,-3%,-8%,i,i
CC(=O)c1cccc(Nc2cc(C)nc3nc(-c4ccccc4C)nn23)c1,/,/,11µM*,i,i
CSc1ccc(CCNC(=O)c2nn(C)c3c2CS(=O)(=O)c2ccccc2-3)cc1,8%,-3%,25µM*,i,i
